An excerpt weighted towards active compounds, which were near 1.8% of everything screened.
LYPLA1 inh = blocks human lysophospholipase 1, a PME1 counter-screen | O75608 | recombinant LYPLA1, FP-Rh probe fluorescence polarization | inhibition, % at 5.9 µM | actives 0.16% (n = 320,000) | AID 2174;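 active means inhibition above the mean of all tested compounds plus 3 SD, set per campaign, cut at about 14% in these data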;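 further: inhibitors block serine hydrolase probe labeling of LYPLA1 so polarization falls; 0% = enzyme with DMSO and 100% = wells lacking LYPLA1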
Target sequence (O75608 whole entry, looked up): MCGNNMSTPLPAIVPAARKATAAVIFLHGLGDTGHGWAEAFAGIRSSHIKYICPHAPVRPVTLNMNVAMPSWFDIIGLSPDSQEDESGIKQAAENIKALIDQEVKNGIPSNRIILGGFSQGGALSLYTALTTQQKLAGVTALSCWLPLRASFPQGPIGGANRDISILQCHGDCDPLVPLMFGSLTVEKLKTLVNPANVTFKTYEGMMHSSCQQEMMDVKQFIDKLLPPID
PAD4 FP inh = inhibitors of human PAD4; Q9UM07; recombinant PAD4, RCA probe fluorescence polarization; inhibition, % at 6.36 µM; actives 0.41% (n = 330,000); AID 485272;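 active means percent inhibition above a cutoff equal to the mean of all tested compounds plus 3 SD, cut at about 15% in these data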;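 further: 0% = PAD4 with RCA probe and DMSO and 100% = probe without PAD4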
GSTO1 counter = counter-screen for RBBP9 inhibitors: inhibitors of human GSTO1; recombinant GSTO1, activity-based probe fluorescence polarization; inhibition, % at 5.96 µM; actives 1.1% (n = 300,000);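 active means inhibition above the campaign mean inhibition plus 3 SD, cut at about 35% in these data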;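 further: 0% = GSTO1-1 with DMSO and 100% = wells lacking GSTO1-1 enzyme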
Target sequence (P78417 whole entry, looked up): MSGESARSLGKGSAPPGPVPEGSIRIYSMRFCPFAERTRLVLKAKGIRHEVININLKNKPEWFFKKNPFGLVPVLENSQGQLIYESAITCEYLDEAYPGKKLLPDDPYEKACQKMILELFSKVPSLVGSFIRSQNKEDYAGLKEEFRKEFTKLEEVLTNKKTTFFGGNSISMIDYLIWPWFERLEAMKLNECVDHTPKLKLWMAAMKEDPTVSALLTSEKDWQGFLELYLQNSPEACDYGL
PME-1 primary = PME-1 (human) inhibition; Q9Y570; recombinant PME-1, FP-Rh probe fluorescence polarization; inhibition, % at 5.9 µM; actives 0.53% (n = 320,000);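 active means inhibition above the campaign mean of all compounds plus 3 SD, cut at about 26% in these data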;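 further: competitive labeling of PME-1 active site by serine hydrolase directed probe; 0% = PME-1 with DMSO and 100% = wells lacking PME-1 enzyme; inhibitors block probe labeling so polarization falls and inhibition rises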
LYPLA2 inh = blocks human lysophospholipase 2, a PME1 counter-screen. O95372. recombinant LYPLA2, FP-Rh probe fluorescence polarization. inhibition, % at 5.9 µM. actives 0.38% (n = 320,000). AID 2177;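 active means inhibition above the screen-wide mean plus 3 SD, limit set per campaign, cut at about 26% in these data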;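 further: 0% = LYPLA2 with DMSO and 100% = wells lacking LYPLA2 enzyme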
Target sequence (O95372 whole entry, looked up): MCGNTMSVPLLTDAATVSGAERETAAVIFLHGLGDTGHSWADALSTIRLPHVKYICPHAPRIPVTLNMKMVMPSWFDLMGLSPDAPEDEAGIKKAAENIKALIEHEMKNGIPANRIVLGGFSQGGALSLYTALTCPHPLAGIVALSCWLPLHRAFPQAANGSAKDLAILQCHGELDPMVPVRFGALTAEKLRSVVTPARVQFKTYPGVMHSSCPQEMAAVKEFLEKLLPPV
Fam108B inh = Fam108B inhibition, counter-screen for RBBP9 inhibitors; recombinant Fam108B, FP-Rh probe fluorescence polarization; inhibition, % at 9.51 µM; actives 0.33% (n = 300,000); AID 1947;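 active means inhibition above the screen mean inhibition plus 3 SD, computed separately per campaign, cut at about 18% in these data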;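 further: inhibitors lower polarization as less probe binds the enzyme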
* marks the source's active call; other numbers are inactive results; . = no result given.

SMILES | LYPLA1 inh | PAD4 FP inh | GSTO1 counter | PME-1 primary | LYPLA2 inh | Fam108B inh
COc1cc(NC(=O)c2onc(C)c2Cl)cc(OC)c1OC | 4.7 | 1.5 | 2.6 | -6.5 | 2.3 | 0.2
Cc1cccc(C)c1NS(=O)(=O)c1ccc(NC(=O)c2ccc(Cl)c([N+](=O)[O-])c2)cc1 | -1.4 | 2.1 | -14.3 | 33.3* | -39.4 | -9.8
O=C(NC(=O)c1cc([N+](=O)[O-])ccc1Cl)C1=C(N2CCCC2)COC1=O | . | -3.8 | . | . | . | .
N#Cc1c(NC(=O)c2ccco2)sc2c1CCC2 | -2.0 | -0.7 | 36.3* | 2.1 | 0.8 | 6.2
CCC1OC23CCCCC2C(C#N)(C(=N)O3)C1(C#N)C#N (configuration not stated) | 8.7 | 7.6 | 5.6 | 9.5 | 12.6 | 0.3
COC(=O)C(Nc1ccccc1Cl)(c1cc(C)c(O)c(C)c1)C(F)(F)F (configuration not stated) | 1.5 | -5.0 | -4.3 | 0.6 | 2.1 | 2.0
CCCNC(=O)c1cc2c(C(F)(F)F)nn(C)c2s1 | -0.3 | -6.8 | 3.0 | -1.3 | -1.2 | -0.8
O=C(NC1CCCN(CCc2ccccc2)C1)C1CCCC1 (configuration not stated) | 2.4 | -4.2 | 0.7 | -2.6 | 6.1 | -3.3
BrC(=C\c1ccccc1)/C=N/Nc1nc2ccccc2[nH]1 | -5.3 | -6.9 | 36.8* | -28.0 | -5.5 | -0.2
O=C1c2ccccc2C(=O)c2c(O)c(O)cc(O)c21 | . | 95.5* | . | . | . | .
COc1ccc(Cl)cc1/C=C(\C#N)C(N)=O | 2.2 | -3.5 | 7.7 | 5.7 | 1.6 | 0.0
CCN(CC)c1cc(Cl)c2nonc2c1N | 1.6 | -3.5 | 4.2 | 0.8 | 5.6 | -1.2
CN1CCN(c2cc(N3CCN(C(=O)c4ccco4)CC3)c3c4c(onc24)-c2ccccc2C3=O)CC1 | 0.7 | -3.8 | 17.0 | 10.7 | 0.7 | 7.1
COc1ccc(N2CCN(C(=O)c3ccc(COc4ccc5c(C)cc(=O)oc5c4)cc3)CC2)cc1 | 3.6 | -4.2 | 0.0 | 0.8 | 63.1* | 8.5
O=C(COC(=O)c1cccc2c1C(=O)c1ccccc1C2=O)NC1CCCCC1 | 3.7 | -11.8 | 6.8 | 40.8* | 2.5 | 6.7
CC(=O)Nc1ccc(S(=O)(=O)N(C)CC(=O)OCC(=O)c2ccc[nH]2)cc1 | . | -1.4 | . | . | . | .
COCCN(C(=O)c1ccccc1Oc1ccccc1)c1c(N)n(CC(C)C)c(=O)[nH]c1=O | -0.3 | 0.7 | . | 0.3 | -1.7 | .
O=C(CN1Cc2ccccc2C1=O)Nc1ccc2c(c1)OCCO2 | 0.6 | -3.4 | 6.2 | 1.5 | 1.9 | 3.8
CC(=O)Oc1ccccc1C(=O)N(C1CCCCC1)C1CCCCC1 | -1.0 | -1.6 | 0.3 | -9.2 | -2.5 | 4.1
CCOC(=O)c1c(C)[nH]c(C2=NNC(=Nc3ccccc3OC)SC2)c1C | -7.7 | -17.0 | -9.2 | 21.6 | -7.1 | 3.7
c1ccc(C2Nc3cccc4cccc(c34)N2)cc1 | -3.8 | 3.9 | 36.3* | 3.1 | 0.1 | 12.7
CC1=NN(C(N)=S)C(=O)C1N=Nc1cccc2ccccc12 (configuration not stated) | -1.5 | 3.6 | -20.3 | 2.5 | 7.6 | 22.9*
CCc1nnc(NC(=O)CSc2nc3c(c(=O)n2CC)SC(C)C3)s1 (configuration not stated) | -1.3 | -2.7 | 35.1* | 7.0 | -1.6 | -2.3
O=C(CCl)N1CCN(C(=O)C2COc3ccccc3O2)CC1 (configuration not stated) | . | -3.7 | . | . | . | .
Cc1ccc2[nH]cc(C(=O)CCl)c2c1 | -5.4 | 1.6 | 93.2* | 3.2 | -8.3 | -4.4
SMILES | LYPLA1 inh | PAD4 FP inh | GSTO1 counter | PME-1 primary | LYPLA2 inh | Fam108B inh
CCNc1ccccc(C(=O)/C=C/c2ccc3c(c2)OCO3)c1=O | 3.5 | -4.8 | 43.7* | 3.3 | 1.7 | 5.6
Nc1ncc(Br)cc1S(=O)(=O)NCCC(=O)NCCc1ccccc1 | 4.3 | 1.1 | 9.1 | 2.7 | 3.6 | -1.5
C=CCOC(=O)c1ccc(N2CCN(c3ccccc3)CC2)nc1 | -1.5 | 2.0 | -3.8 | -1.8 | -2.7 | -6.0
CC(C(=O)Nc1ccc(C(=O)O)c(O)c1)N1C(=O)/C(=C\c2ccco2)SC1=S (configuration not stated) | 0.6 | 10.7 | 28.0 | -31.0 | -6.7 | 19.4*
COCCn1c(N)c(N(Cc2ccccc2)C(=O)CSCC(=O)Nc2ccc(OC)cc2)c(=O)[nH]c1=O | -0.1 | 3.1 | 5.5 | -0.4 | 3.6 | 0.5
CN(C)c1ccc(/C=C(\C#N)C(=O)Nc2nc3c(s2)CCN(Cc2ccccc2)C3)cc1 | -7.6 | -11.0 | -22.4 | -10.6 | -9.4 | -20.1
CCCCn1c(N)c(N(CC(C)C)C(=O)c2ccc(S(=O)(=O)N3CCCCC3)cc2)c(=O)[nH]c1=O | 1.1 | -0.8 | -4.0 | 0.7 | -1.2 | 1.1
O=C(N/N=C1/C(=O)c2cccc3cccc1c23)c1ccc(Cl)cc1 | 5.9 | 2.4 | 30.0 | 7.3 | 31.3* | 9.8
O=C(c1cc([N+](=O)[O-])[nH]n1)N1CCSCC1 | -0.9 | 0.2 | 2.1 | 4.5 | -2.2 | -0.1
Cc1cccc(NC(=O)CN2C(=O)S/C(=C\C(=O)Nc3ccc(Cl)cc3)C2=O)c1 | -1.0 | 3.0 | 7.6 | -3.7 | 1.2 | -11.6
CC(C)CC(=O)O/N=C1\C(=O)N(Cc2ccc(Cl)cc2)c2ccc([N+](=O)[O-])cc21 | 9.5 | 0.8 | 40.3* | 35.3* | 43.5* | 43.3*
Cc1ccc(NC(=O)CCCc2nc3ccccc3c(=O)[nH]2)c(Cl)c1 | 2.8 | 1.5 | . | 10.6 | 2.8 | .
O=C(N/N=C/c1c[nH]c2ccccc12)c1cc(-c2ccc3ccccc3c2)n[nH]1 | -32.8 | 3.1 | -75.8 | 29.0* | -14.6 | 10.6
CCOC(=O)NC1(Nc2ccc(C)cc2)Oc2ccccc2O1 | -4.3 | -2.7 | 81.7* | 4.0 | -5.2 | 1.7
Nc1nc(-c2ccco2)c(-c2ccco2)s1 | -2.6 | -3.0 | 21.7 | 0.9 | -2.4 | 13.8
CN(Cc1ccc(Cl)cc1)C(=O)CCl | -1.1 | -2.1 | 86.4* | -3.0 | 3.2 | -2.5
NNC(=O)c1oc2nc(-c3ccco3)cc(-c3ccco3)c2c1N | -5.2 | 3.8 | 52.1* | 6.2 | -1.0 | 12.6
Cc1ccc(S(=O)(=O)c2nnn3c2nc(N2CCOCC2)c2ccccc23)c(C)c1 | -2.4 | -0.1 | 5.6 | 27.1* | 2.8 | 1.7
CC1=NN(c2nc(-c3ccc(C)cc3)cs2)C(=O)C1N=Nc1cccc(O)c1 (configuration not stated) | -9.0 | -9.0 | 14.1 | 10.0 | -7.5 | 17.0
CC(=O)n1cc(N(C(=O)CCl)c2ccccc2)c2ccccc21 | 1.0 | 12.8 | 76.9* | 1.0 | 7.8 | -4.0

From PubChem
